Assay outcomes deposited in PubChem by National Center for Advancing Translational Sciences (NCATS).
This excerpt belongs to a sample that is enriched for hits.
Shiga toxin inh: blocks Shiga toxin action in Vero cells; Vero cells, Shiga toxin protein synthesis inhibition reporter; inhibition, % at 38.7 µM; 9.2% of 290,000 active; in the data active = inhibition mostly above about 28%, no sharp cut-off; inactive = mostly below about 43%
AmpC inh no detg: AmpC beta-lactamase inhibition without detergent. P00811. 0.52% of 330,000 active. AmpC nitrocefin hydrolysis, absorbance 480 nm, 0.0001% Triton. Potency, µM (top dose mostly 57.1 µM), most hits filed as inhibitors; note: nearly all actives have a fitted effect of over 20% in size
Target sequence (P00811 whole entry, looked up): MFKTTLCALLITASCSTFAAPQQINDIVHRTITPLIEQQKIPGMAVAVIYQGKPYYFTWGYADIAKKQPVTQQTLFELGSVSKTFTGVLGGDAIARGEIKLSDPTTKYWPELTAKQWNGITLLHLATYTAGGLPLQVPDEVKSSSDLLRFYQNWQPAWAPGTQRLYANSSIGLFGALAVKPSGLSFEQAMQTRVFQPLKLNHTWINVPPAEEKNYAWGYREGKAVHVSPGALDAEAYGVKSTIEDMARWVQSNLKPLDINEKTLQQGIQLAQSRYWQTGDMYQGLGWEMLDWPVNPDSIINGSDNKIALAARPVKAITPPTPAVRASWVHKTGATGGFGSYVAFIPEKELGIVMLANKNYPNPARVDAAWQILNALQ
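AmpC (5.3 nM in the dispensed reagent) in 20 mM phosphate pH 7.0 with 0.01% (detergent screen) or 0.0001% Triton X-100 was preincubated with compounds for 15 min at room temperature. Nitrocefin was then added from an 800 uM solution, and hydrolysis was followed at 480 nm.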
AmpC inh detg: inhibitors of E. coli AmpC beta-lactamase with detergent; AmpC hydrolysis of nitrocefin, absorbance 480 nm, 0.01% Triton; Potency, µM (top dose mostly 114 µM), usual class: inhibitors; 0.041% of 370,000 active; AID 485294; note: nearly all actives have a fitted effect of over 25% in size
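20 mM phosphate pH 7.0 + 0.01% (detergent screen) or 0.0001% Triton X-100; 5.3 nM AmpC reagent; cpd preinc 15 min RT; nitrocefin (800 uM stock) to start; A480 q20 s × 4 min; Activity was normalised to no-enzyme and no-compound control wells.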
CHX counter: counter-screen for Shiga toxin inhibitors: cycloheximide protein synthesis inhibition; cell reporter, cycloheximide protein synthesis inhibition counterscreen; max response, %; 12% of 300,000 active; in the data active = max response mostly above about 13%, no sharp cut-off; inactive = mostly below about 14%; note: read at 38.3 µM for the half of the compounds with a filed dose
NS1 inh: blocks influenza NS1 protein function | Potency, µM (top dose mostly 46.1 µM) | 0.4% of 270,000 active; calls by dose curve; note: actives are rising curves; nearly all actives have a fitted effect of over 50% in size
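Read-out: OD600 growth recovery of NS1-expressing budding yeast. Cells grown overnight at 30C in -URA glucose medium, washed, resuspended and diluted 1:100 in 2% galactose assay medium, pH 6.0. Same strain lacking NS1 served as positive control.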
A number is an active result; i = inactive; ? = inconclusive; nt = no result given. Unless noted, calls come from the whole dose curve; as a rule, active = well fitted curve in the direction sought with a large enough effect; inconclusive = small, poorly fitted or top-dose-only effect, or another doubt; inactive = no such curve, though single readings can be large; an effect the other way counts as inactive or inconclusive.

SMILES	Shiga toxin inh	AmpC inh no detg	AmpC inh detg	CHX counter	NS1 inh
CC1CCC(=C(C#N)C(=O)Nc2cccc(Cl)c2)CC1 (stereo not drawn)	i	i	i	23.9	i
Cc1ccc(-c2nsc(SCC(=O)NCC3CCCO3)n2)cc1 (stereo not drawn)	56	i	i	i	nt
CCOc1ccc(C(=O)COC(=O)c2nn(CC)c(=O)c3ccccc23)cc1	nt	i	i	nt	nt
COc1ccc(C(=O)NCCOc2ccccc2Cl)c(OC)c1OC	99	i	i	54	i
CC(C)Oc1ccc(CNS(=O)(=O)c2ccc(-c3cc(C(F)(F)F)on3)s2)cc1	nt	nt	i	nt	nt
Cc1cc(Br)ccc1NC(=O)C(Cc1ccccc1)NS(=O)(=O)c1ccc(Br)s1 (stereo not drawn)	nt	nt	i	nt	nt
Cc1ccc(OCCOCCn2ccnc2)c(Br)c1	i	i	i	30.7	i
O=C(O)c1ccc(-c2ccccc2C(F)(F)F)s1	i	nt	nt	i	nt
O=C(Nc1ccccn1)C(=O)Nc1ccccn1	39	i	i	30	i
Cc1ccc(CNC(=O)CN2C(=O)C3CCCCN3c3ccc(C(=O)N4CCCC4)cc32)cc1 (stereo not drawn)	nt	nt	i	nt	nt
CCC(C)c1ccc(O)c(N)c1 (stereo not drawn)	i	i	?	i	i
O=C(NNC(=O)C1C2CCC(C2)C1C(=O)O)c1ccc(Br)o1 (stereo not drawn)	76	i	i	42	i
Clc1ccc(-c2noc(COc3ccccc3)n2)cc1	i	i	i	i	i
Nc1cc(=O)[nH]c(SCC(=O)Nc2cccc(S(=O)(=O)N3CCCCC3)c2)n1	nt	i	nt	nt	nt
COc1ccccc1NC(=O)CSc1ccc(-c2ccc(-n3cccn3)cc2)nn1	nt	i	i	nt	nt
Cc1ccc(C)c(Cn2cnc3ccccc3c2=O)c1	nt	nt	i	nt	nt
O=S(=O)(c1ccc(NC(=S)N/N=C/c2ccc(O)c(O)c2)cc1)N1CCOCC1	i	16µM	i	i	i
Cc1nc(SCc2ccc([N+](=O)[O-])cc2)n[nH]1	nt	i	i	5.9	i
C=CCNC(=O)c1scc2c1CCCC2	i	i	i	16	i
O=C(NNC(=S)NC(=O)c1cccs1)c1ccc(O)cc1	28.4	i	i	i	i
CCC(CC)C(=O)Nc1ccc(Nc2ccccc2)cc1	i	i	i	18.8	i
N#C/C(=C\c1ccccc1)c1ccccn1	91.2	i	i	31.3	i
COc1ccc(Nc2cc(C)c3cc(NC(=O)c4cc(OC)cc(OC)c4)ccc3n2)cc1	nt	nt	i	nt	nt
Cc1cc(NC(=O)c2cc(Cl)ccc2Cl)ccc1-c1cc2ccccc2oc1=O	nt	nt	i	nt	nt
CN(Cc1ccccc1)c1ncnc2c1cnn2-c1ccccc1	98	i	i	55	i
SMILES	Shiga toxin inh	AmpC inh no detg	AmpC inh detg	CHX counter	NS1 inh
COc1cc(NC(=O)C(Cc2ccccc2)NS(=O)(=O)c2cccc3nsnc23)cc(OC)c1 (stereo not drawn)	nt	nt	i	nt	nt
Cc1oc2ccc(O)c(CN3CCCCCC3)c2c1C(=O)Nc1cccc(C(F)(F)F)c1	nt	nt	i	nt	nt
Cc1ccc(C)c(N2CCN(C(=O)CCCCCn3c(=O)[nH]c4ccccc4c3=O)CC2)c1	nt	nt	i	nt	nt
Cc1nc(-c2ccc([N+](=O)[O-])cc2)sc1C(=O)O	i	i	i	20	i
O=c1c2ccccc2c(C=Nc2ccc(S(=O)(=O)N3CCCCC3)cc2)c(O)n1-c1ccc(Cl)cn1	i	i	i	i	i
N#Cc1ccc(COc2ccc(CCO)cc2-n2nc3ccccc3n2)cc1	i	i	i	i	i
Cc1cc(C)cc(OCC(=O)Nc2ccc(Cl)c(-c3nc4ncccc4o3)c2)c1	nt	nt	i	nt	nt
CN(C)CCCC(=O)c1ccc2c(c1)OCO2	i	i	i	i	i
CN(CC1COc2ccccc2O1)C(=O)c1cc(COc2c(F)cccc2F)on1 (stereo not drawn)	i	i	i	i	i
COCCCNC(=O)COc1ccc(Br)cc1Cl	88	i	i	38	i
O=C(Nc1ccc(-c2nc3cccnc3s2)cc1)C1CCCO1 (stereo not drawn)	i	i	i	i	i
COc1ccc(CNc2nc3nc(C)c(Cl)c(C)n3n2)cc1	55.9	i	i	35.4	i
C=CCNC1=C2C[C@@H](C)C[C@H](OC)[C@H](O)[C@@H](C)/C=C(\C)[C@H](OC(N)=O)[C@@H](OC)/C=C/C=C(\C)C(=O)NC(=CC1=O)C2=O	i	nt	nt	i	nt
CCN(CC)c1ccc(C2Nc3cccc4cccc(c34)N2)c(O)c1	50.7	i	i	27.2	i
C/C(=N\Nc1ccc([N+](=O)[O-])cc1)c1ccc(N)cc1	68	i	i	34	i
CCc1nc(SCc2ccccc2C)n[nH]1	i	i	i	21	i
Cc1csc(NC(=O)/C=C/c2ccc(C)o2)n1	73	i	i	31	i
C/C(=N\NC(=O)c1cccc([N+](=O)[O-])c1)c1ccncc1	i	i	i	i	nt
O=C(Nc1ccc(N2CCN(C(=O)c3ccco3)CC2)cc1)c1ccccc1	i	i	i	12	i
Cc1ccccc1C(=O)NNC(=O)/C=C\C(=O)O	83	i	i	38	i
COc1ccccc1NC(=O)NC1CCS(=O)(=O)C1 (stereo not drawn)	i	i	i	i	i
CC(OC(=O)CSc1ccc([N+](=O)[O-])cc1)C(=O)NC1CC1 (stereo not drawn)	nt	i	i	nt	nt
Clc1ccc(OCCn2cnc3ccccc32)c(Cl)c1	64.2	i	i	40.8	i
O=C(N/N=C/c1ccsc1)c1cc2ccccc2o1	41	i	i	62	i
Cn1cccc1-c1nc2ccccc2[nH]1	88	i	i	31	i
SMILES	Shiga toxin inh	AmpC inh no detg	AmpC inh detg	CHX counter	NS1 inh
COc1cccc(NC(=O)Nc2nc(SC)ns2)c1	99.7	i	i	53.8	i
Cc1ccc2ncc3c(-c4ccc(F)cc4)nn(CC(=O)Nc4ccccc4C)c3c2c1	nt	nt	i	nt	nt
O=C(Nc1ccccc1N1CCOCC1)c1cnccn1	i	i	i	i	i
CC1CCCN(Cc2c(O)ccc3c(=O)c(-c4ccc(Cl)cc4)c(C(F)(F)F)oc23)C1 (stereo not drawn)	nt	nt	i	nt	nt
COc1ccc(CNC(=S)NCc2ccc(OC)cc2)cc1	i	i	i	i	i
O=C(COc1ccc(Cc2ccccc2)cc1)c1ccc(F)cc1	i	i	i	35	i
Cc1nc2ccc(NC(=S)NC3CC3)cc2nc1C	i	i	i	19.3	i
O=C(Nc1cccc(O)c1)c1ccc(NC(=O)C2CCCO2)cc1 (stereo not drawn)	110	i	i	47	i
Cc1ccc2nc3cc([N+](=O)[O-])cc([N+](=O)[O-])c3cc2c1	134	i	?	68	nt
COc1cc(NC2CCCCC2O)c2nc(-c3ccc(Cl)cc3)ccc2c1 (stereo not drawn)	134.5	i	?	85.2	i
CCc1ccc2nc(N(CCN(C)C)C(=O)c3ccc4ncsc4c3)sc2c1	117	i	i	68	i
CCc1ccc(NC(=O)c2cc(-c3ccc(OC)cc3)on2)cc1	41	i	i	64	i
O=C(Cn1cnc2c(oc3ccccc32)c1=O)N1CCCC1	64	i	i	32	nt
CCOC(=O)c1csc(-c2ccc3c(c2)CCO3)n1	59	i	i	41	i
Clc1cccc(CSc2ccc(-c3cccnc3)nn2)c1	i	i	i	28.9	nt
